PubChem BioAssay (NCI)
Compounds without any hit were thinned out: in the full panel of roughly 79,000, 15% have a hit. Active and inactive are the calls of the source. Rule as the data show it: active = growth inhibition above about 70%; inactive = the rest.

What was measured:
[1] = NCI Yeast Anticancer Drug Screen. Data for the rad50 strain (AID 155);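 also: 0% = growth of vehicle-only cultures of the same strain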; conditions: S. cerevisiae rad50 strain growth inhibition, stronger effect = higher value
How it was run: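 Relative growth inhibition (compound vs vehicle) was measured in yeast with a defined repair-gene alteration.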

[2] = NCI Yeast Anticancer Drug Screen. Data for the mec2-1 strain (AID 157); conditions: S. cerevisiae mec2-1 strain, stronger effect = higher value
How it was run: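 Cells of the genetically defined mec2-1 yeast strain are incubated with test compound. Inhibition of growth is calculated against vehicle-treated controls.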

[3] = NCI Yeast Anticancer Drug Screen. Data for the sgs1 mgt1 strain (AID 161);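 also: 0% = growth of cultures given vehicle only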; conditions: S. cerevisiae sgs1 mgt1 strain, stronger effect = higher value
How it was run: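 Test agents were incubated with a DNA-repair-mutant yeast strain. Growth was then read and compared against vehicle-treated controls.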

[4] = NCI Yeast Anticancer Drug Screen. Data for the cln2 rad14 strain (AID 165);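 also: 0% = growth equal to vehicle treated cultures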; conditions: S. cerevisiae cln2 rad14 strain, stronger effect = higher value
How it was run: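 The screen exposed genetically defined yeast (cln2 rad14) to test compounds and scored growth inhibition relative to vehicle-treated controls.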

[5] = NCI Yeast Anticancer Drug Screen. Data for the bub3 strain (AID 167); conditions: S. cerevisiae bub3 mutant strain, stronger effect = higher value
How it was run: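 Screening used yeast with an engineered genetic alteration affecting cell cycle control. Compound-exposed cultures were compared with vehicle cultures, and reduced growth was taken as inhibition.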

[6] = NCI Yeast Anticancer Drug Screen. Data for the mlh1 rad18 strain (AID 175); conditions: S. cerevisiae mlh1 rad18 strain growth inhibition, stronger effect = higher value
How it was run: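 Compound-treated yeast growth, normalised to vehicle controls. Strain bears defined DNA repair mutations.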

[7] = at 5.0 µM (retest, dose inferred, filed as 0.5)
[8] = at 50.0 µM (retest, dose inferred, filed as 5.0)

Measured: growth inhibition

CCCCCCCCCC(=O)[O][Hg][c]1ccccc1
active: [1]; [7] 99% | [1]; [8] 99% | [1]; at 50.0 µM 71.5% | [2]; [7] 100% | [2]; [8] 99% | [2]; at 50.0 µM 99.7% | [3]; [7] 99% | [3]; [8] 100% | [3]; at 50.0 µM 99.5% | [4]; [7] 99% | [4]; [8] 99% | [4]; at 50.0 µM 99.4% | [5]; [7] 99% | [5]; [8] 98% | [5]; at 50.0 µM 99.3% | [6]; [7] 99% | [6]; [8] 99% | [6]; at 50.0 µM 99.1%

CCC[CH2][Sn]1([CH2]CCC)[O]CCN2CCN(CC[O]1)CC2
active: [1]; at 50.0 µM 74.1% | [2]; at 50.0 µM 94% | [3]; at 50.0 µM 83.2% | [6]; at 50.0 µM 85.7%
inactive: [1]; [7] -4% | [1]; [8] 12% | [2]; [7] -4% | [2]; [8] 13% | [3]; [7] -3% | [3]; [8] 9% | [4]; [7] -5% | [4]; [8] 5% | [4]; at 50.0 µM 41.6% | [5]; [7] -2% | [5]; [8] 10% | [5]; at 50.0 µM 53.1% | [6]; [7] -6% | [6]; [8] 15%

CC(=O)NNc1ccccc1
inactive: [1]; [7] 6% | [1]; [8] 44% | [1]; at 50.0 µM 62.5% | [2]; [7] 2% | [2]; [8] 52% | [2]; at 50.0 µM 66.2% | [3]; [7] 9% | [3]; [8] 53% | [3]; at 50.0 µM 68.3% | [4]; [7] 2% | [4]; [8] 65% | [4]; at 50.0 µM 40% | [5]; [7] 7% | [6]; [7] 14%
active: [5]; [8] 89% | [5]; at 50.0 µM 87% | [6]; [8] 84% | [6]; at 50.0 µM 90.7%

O=P(c1cccc(C(F)(F)F)c1)(c1cccc(C(F)(F)F)c1)c1cccc(C(F)(F)F)c1.O=P(c1cccc(C(F)(F)F)c1)(c1cccc(C(F)(F)F)c1)c1cccc(C(F)(F)F)c1.[Cl][Sn]([Cl])([Cl])[Cl]
active: [1]; [8] 79% | [2]; [8] 83% | [3]; [8] 79% | [4]; [8] 73% | [5]; [8] 89% | [6]; [8] 81%
inactive: [1]; [7] 3% | [1]; at 50.0 µM 31.7% | [2]; [7] 3% | [2]; at 50.0 µM 18.5% | [3]; [7] 3% | [3]; at 50.0 µM -5.9% | [4]; [7] -10% | [4]; at 50.0 µM 62.8% | [5]; [7] 4% | [5]; at 50.0 µM 48.8% | [6]; [7] 9% | [6]; at 50.0 µM 61.1%

COCC(C#N)NC1CC(OC2CC(O)(C(=O)CO)Cc3c(O)c4c(c(O)c32)C(=O)c2c(OC)cccc2C4=O)OC(C)C1O (configuration not stated)
active: [1]; [8] 97% | [1]; at 50.0 µM 91.3% | [2]; [8] 98% | [2]; at 50.0 µM 89% | [3]; [8] 98% | [3]; at 50.0 µM 90.2% | [4]; [8] 96% | [4]; at 50.0 µM 88.7% | [5]; [8] 98% | [5]; at 50.0 µM 92.1% | [6]; [8] 97% | [6]; at 50.0 µM 89.8%
inactive: [1]; [7] 63% | [2]; [7] 29% | [3]; [7] 52% | [4]; [7] 39% | [5]; [7] 43% | [6]; [7] 44%

Nc1cc2[nH]cnc2c([Se])n1
active: [6]; at 50.0 µM 83.8%
inactive: [1]; [7] -155% | [1]; [8] -6% | [1]; at 50.0 µM 56% | [2]; [7] -39% | [2]; [8] -11% | [2]; at 50.0 µM 62.9% | [3]; [7] -54% | [3]; [8] 19% | [3]; at 50.0 µM 48% | [4]; [7] -60% | [4]; [8] -33% | [4]; at 50.0 µM 7.45% | [5]; [7] -75% | [5]; [8] 21% | [5]; at 50.0 µM 57.5% | [6]; [7] -141% | [6]; [8] -29%

[CH3][Sn]([CH3])([Br])[Br].c1ccc(-c2nnc(-c3ccccn3)nc2-c2ccccc2)cc1
active: [1]; [8] 80% | [4]; [8] 90% | [5]; [8] 87%
inactive: [1]; [7] -3% | [1]; at 50.0 µM 20.4% | [2]; [7] -16% | [2]; [8] 58% | [2]; at 50.0 µM 32.9% | [3]; [7] -9% | [3]; [8] 53% | [3]; at 50.0 µM 16.4% | [4]; [7] -17% | [4]; at 50.0 µM 11.8% | [5]; [7] -4% | [5]; at 50.0 µM -3.3% | [6]; [7] -23% | [6]; [8] 47% | [6]; at 50.0 µM 23.8%

CN(C)N(P(N)(Cl)(c1ccccc1)c1ccccc1)P(N)(Cl)(c1ccccc1)c1ccccc1
active: [1]; [8] 90% | [2]; [8] 97% | [3]; [8] 96% | [4]; [8] 88% | [5]; [8] 88% | [6]; [8] 96%
inactive: [1]; [7] 13% | [1]; at 50.0 µM 63.2% | [2]; [7] 22% | [2]; at 50.0 µM 54.5% | [3]; [7] -221% | [3]; at 50.0 µM 44.9% | [4]; [7] 0% | [4]; at 50.0 µM 58.5% | [5]; [7] 4% | [5]; at 50.0 µM 49.5% | [6]; [7] 25% | [6]; at 50.0 µM 50.6%

O=[N+]([O-])/C=C\c1ccccc1
active: [1]; [8] 99% | [1]; at 50.0 µM 92.8% | [2]; [8] 99% | [2]; at 50.0 µM 95.2% | [3]; [8] 99% | [3]; at 50.0 µM 91.8% | [4]; [8] 99% | [4]; at 50.0 µM 82.7% | [5]; [8] 99% | [5]; at 50.0 µM 97% | [6]; [8] 99% | [6]; at 50.0 µM 79%
inactive: [1]; [7] 65% | [2]; [7] 17% | [3]; [7] 20% | [4]; [7] 14% | [5]; [7] 39% | [6]; [7] 26%
